Data taken from PubChem BioAssay (NCI).
This is part of a sample that, as a whole, favours compounds with a hit. Of some 83,000 tested, about 20% had one in any assay.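 Testing used 96-well plates and a 48-hour single-concentration exposure. Example: -40 means 40% of the starting cells died.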 Values without a mark were called inactive. Active and inactive are the calls of the source.

system: U251 CNS; experiment: NCI-60 one-dose screen, 48 h (100 = growth as untreated, 0 = no growth, -100 = all killed); conditions: 10 µM unless noted
Procedure: Growth inhibition of the U251 human tumor cell line is measured as a screen for anti-cancer activity. Cells are grown in 96 well plates and exposed to the test compound for 48 hours. Compounds are tested at a single concentration, which is 10^-5 M for most compounds. The reported endpoint is percent growth (GI% or GIPRCNT), where numbers from 0 - 100% represent growth inhibition, and numbers from -100% - 0 represent cell death. For example, a value of 40 represents 60% growth inhibition. A value of 0 means no net growth occurred over the course of the experiment. A value of -40 indicates 40% of cells at the beginning of the experiment died by the end of the experiment. A value of -100 means all cells are dead at the end of the experiment.
NCI-60 Human Tumor Cell Lines Screen was performed using the standard one-dose NCI protocol, which is described in more detail at https://dtp.cancer.gov/discovery_development/nci-60/default.htm.
Compounds with GIPRCNT values below 10 were considered active. Activity score was based on GIPRCNT using the following formula: […]
Score is 0 for GIPRCNT values of 100 or above, 50 for GIPRCNT values of 0, and 100 for GIPRCNT values of -100.

Row | Structure (SMILES) | growth
1 | O=C(/C=C/Nc1ccc(Cl)cc1)c1ccc2c(c1)Nc1ccccc1S2 | 31.5%
2 | CCCCCCCCc1ccc(C(=O)Nc2ccc(C)cc2C(=O)O)cc1C | 88.1%
3 | COc1ccc2oc(=O)c(C3(C)NC(=O)c4c(/C=C/C(=O)OC(C)(C)C)cccc4N3)cc2c1 (stereo not given) | 48.4%
4 | CC(=O)Nc1cccc(Nc2nccc(N[C@@H](C)c3ccccc3)n2)c1 | 24.4%
5 | Cn1cc(-c2nnc(N)nc2-c2c[nH]c3ccc(Br)cc23)c2cc(Br)cnc21 | 62.4%
6 | CC(=O)Oc1ccc(/C=C/C(=O)N[C@@H](Cc2ccccc2)C(O)C(=O)NCc2ccccc2)cc1OC(C)=O (stereo not given in full) | 73.8%
7 | COc1cccc(-c2nc(Nc3ccc(S(N)(=O)=O)cc3)c3ccccc3n2)c1 | 40.3%
8 | COc1ccc(NC(=O)[C@H](C)N)cc1C(=O)Nc1cccc(C2CC(=O)c3c(cc(OC)c(OC)c3OC)O2)c1 (stereo not given in full) | 93.1%
9 | CN(C)CCCNC(=O)c1cc(NC(=O)c2cc(NC(=O)c3ccc(/C=C/c4ccccc4)cc3)cn2C)cn1C | -14.9% (active)
10 | CC(C)(C)OC(=O)/C=C/c1cccc2c1C(=O)NC(C)(c1cc3cc(Cl)ccc3oc1=O)N2 (stereo not given) | 42.4%
11 | C=C1CC[C@@H]2[C@]3(C)COC(c4cn[nH]c4-c4ccc(OC)cc4)O[C@@H]3CC[C@@]2(C)[C@@H]1C/C=C1/C(=O)OCC1O (stereo not given in full) | -76% (active)
12 | O=C(CCN1C(=O)/C(=C/c2ccc(F)cc2)SC1=S)N1CCOCC1 | 89.1%
13 | Cc1ccccc1[C@H]1C(C(=O)c2ccc(Cl)cc2)C2(N[C@@H]1c1ccccc1)C(=O)Nc1ccc(Cl)cc12 (stereo not given in full) | -82.9% (active)
14 | O=C(COc1ccc(NC(=O)Nc2ccc(Cl)c(Cl)c2)cc1)N=Nc1c(O)[nH]c2ccc(Br)cc12 | -84.7% (active)
15 | N#Cc1c(-c2ccccc2Cl)cc(-c2ccc3ccccc3c2)[nH]c1=O | -2.47% (active)
16 | CNC(=O)c1cc(Oc2ccc3nc(NC(=O)Nc4cccc(OC(F)(F)F)c4)sc3c2)ccn1 | 2.42% (active)
17 | Cc1cc(C)cc(C(=O)Nc2cccc(-c3cn(-c4ccc(S(N)(=O)=O)cc4)nn3)c2)c1 | 10.9%
18 | Clc1cccc(N/N=C/c2c[nH]c3ccc(Br)cc23)n1 | 17.1%
19 | COc1cccc(COc2ccc(NC(=O)Nc3ccc(Cl)c(C(F)(F)F)c3)cc2)c1 | 31.8%
20 | COc1cc2oc(-c3cccc(C(=O)Nc4ccc(Cl)cc4)c3)cc(=O)c2c(OCCNC(=O)[C@H](CO)NC(=O)OC(C)(C)C)c1OC | 24%

Row | Structure (SMILES) | growth
21 | C=C1CC[C@@H]2[C@]3(C)COC(c4cn[nH]c4-c4ccc(C)cc4)O[C@@H]3CC[C@@]2(C)[C@@H]1C/C=C1/C(=O)OCC1O (stereo not given in full) | -63.3% (active)
22 | O=C(O)Cn1c(O)c(/C=C2/C=c3cc4c(cc3=NC2=O)OCCO4)sc1=S | 109%
23 | C#CCOc1cc(N(CC)CC)ccc1C(C(=O)NC(C)(C)C)N(C(=O)C1CCc2cc(F)ccc2O1)c1ccccc1Br (stereo not given) | 48.6%
24 | CSc1ccc(NC(=O)c2ccc3nn(/C(C#N)=C/c4ccccn4)nc3c2)cc1 | -79.9% (active)
25 | CC(=O)Nc1cccc(-c2nc3cc(-c4ccc(O)cc4)ccc3n2C)c1 | 58.7%
26 | COc1ccc(C(=O)/C=C/c2cccnc2)cc1S(N)(=O)=O | 11.2%
27 | CCCCCCCCc1ccc(C(=O)Nc2cccc(P(=O)(O)O)c2)cc1 | 108%
28 | O=C(NN1C(=O)/C(=C/C=C/c2ccc([N+](=O)[O-])o2)SC1=S)c1ccccc1O | -99.5% (active)
29 | Cc1cc2c(cc1Cl)C(=O)/C(=C/c1ccccc1)O2 | 8.18% (active)
30 | O=C1/C(=C/C2=Cc3ccccc3OC2)SC(=S)N1c1ccccc1F | 102%
31 | COc1cc(NC(=O)c2cccc(C3CCc4c(cc(OC)c(OC)c4OC)O3)c2)cc(OC)c1OC (stereo not given) | 13.5%
32 | O=C(c1ccccc1)c1ccc2nc(-c3ccc(F)cc3)[nH]c2c1 | -26.5% (active)
33 | Cc1cc2nc3c4ccccc4n(CC4=NCCN4)c3nc2cc1C | -72.5% (active)
34 | COc1ccccc1/C=C/C(=O)c1ccc(OC)c(S(N)(=O)=O)c1 | 5.14% (active)
35 | COc1c(F)ccc(C(=O)Nc2ccc3nc(NC(=O)C4CCCN(S(=O)(=O)C5CC5)C4)sc3c2)c1F (stereo not given) | 47.6%
36 | COc1ccc(C(=O)/C=C/c2c(F)cccc2Cl)cc1S(N)(=O)=O | -86.8% (active)
37 | CC(=O)Nc1ccc(C(=O)NC(=S)Nc2ccc(S(N)(=O)=O)cc2)cc1 | 94.2%
38 | CCCCc1c(Nn2cnnn2)no[n+]1[O-] | 51.3%
39 | COc1ccc2[nH]c(O)c(N=NC(=O)Cn3c(-c4ccccc4)nc4cc(C)ccc43)c2c1 | 32.4%
40 | O=C(CSc1nc2ccccc2c(=O)[nH]1)NCCN1CCCCC1 | 98.7%
